# Assay results reported in PubChem BioAssay AID743144 (Broad Institute, 2013).
# Potency and affinity values are given separately. Inconclusive results are not listed. Entries that show only a call come without a potency. Active and inactive are the calls of the source. How the calls were made is not given here.
# Assay: cytotoxicity in COV362 ovarian cancer cells, dose response, cytotoxicity control for PAX8 inhibitor project, cell-based, plate reader, dry powder, SA12 (AID 743144)
# Details: series mostly up to 35 µM
row,SMILES,outcome
1,O=C(C[C@H]1CC[C@H]2[C@@H](COC[C@@H](O)CN2S(=O)(=O)c2cccc(Cl)c2)O1)Nc1ccc(-c2ccccc2)cc1,inactive
2,COc1cccc(C#Cc2ccc([C@H]3[C@@H](CO)N(C(=O)c4ccccn4)[C@H]3C#N)cc2)c1,inactive
3,COc1cccc(C#Cc2ccc([C@@H]3[C@@H](C#N)N(C(=O)C4CCCCC4)[C@@H]3CO)cc2)c1,inactive
4,Cc1ccc(S(=O)(=O)Nc2ccc3c(c2)C(=O)N([C@H](C)CO)C[C@@H](C)[C@H](CN(C)Cc2ccc(C(F)(F)F)cc2)OCCCC[C@H](C)O3)cc1,inactive
5,COc1ccc(S(=O)(=O)Nc2ccc3c(c2)CC(=O)N([C@@H](C)CO)C[C@@H](C)[C@@H](CN(C)Cc2ccc(-c4ccccc4)cc2)O3)cc1,inactive
6,C[C@H](CO)N1C[C@H](C)[C@@H](CN(C)Cc2ccc(-c3ccccc3)cc2)Oc2ccc(NC(=O)C3CC3)cc2CC1=O,inactive
7,C[C@@H]1CN([C@H](C)CO)C(=O)CCCn2nncc2CO[C@H]1CN(C)Cc1ccc(Oc2ccccc2)cc1,inactive
8,CC(C)(C)c1nnc(NC(=O)CCS(=O)(=O)c2ccccc2)s1,inactive
9,N#C[C@@H]1[C@H](c2ccc(C#CC3CCCCC3)cc2)[C@H](CO)N1S(=O)(=O)c1ccccc1,inactive
10,C[C@H](CO)N1C[C@H](C)[C@@H](CN(C)Cc2ccc(C(F)(F)F)cc2)OCCCC[C@H](C)Oc2ccc(NS(=O)(=O)c3ccc(F)cc3)cc2C1=O,inactive
11,N#C[C@@H]1[C@H](c2ccc(-c3ccccc3F)cc2)[C@@H](CO)N1C(=O)Cc1ccccc1,inactive
12,C[C@@H]1CN([C@H](C)CO)C(=O)CCCn2cc(nn2)CO[C@H]1CN(C)C(=O)Nc1ccc(-c2cccs2)cc1,inactive
13,COc1cccc(-c2ccc([C@H]3[C@@H](CO)N(C(=O)Cc4ccccc4)[C@H]3C#N)cc2)c1,inactive
14,O=S(=O)(Nc1cccc2cccnc12)c1ccccc1,inactive
15,COc1cccc(C#Cc2ccc([C@@H]3[C@H](C#N)N(C(=O)c4ccccn4)[C@H]3CO)cc2)c1,inactive
16,O=C1/C(=C/c2ccccc2)SC(=S)N1CC(=O)N1CCCCC1c1cccnc1 (configuration not stated),inactive
17,C[C@H](CO)N1C[C@H](C)[C@H](CN(C)C(=O)Nc2ccc(-c3cccs3)cc2)OCc2cnnn2CCCC1=O,inactive
18,COc1ccc(S(=O)(=O)Nc2ccc3c(c2)CC(=O)N([C@@H](C)CO)C[C@H](C)[C@@H](CN(C)Cc2ccc(C(F)(F)F)cc2)O3)cc1,inactive
19,CC(C)c1cc(C(=O)OCC(=O)N2CCN(C(=O)c3ccco3)CC2)c(O)c(C(C)C)c1,inactive
20,O=C(Nc1ccc(OCC(F)(F)C(F)F)c(C(F)(F)F)c1)c1ccccc1O,inactive
21,CCCC#Cc1ccc([C@@H]2[C@@H](C#N)N(S(=O)(=O)c3cccc(F)c3)[C@H]2CO)cc1,inactive
22,C[C@H]1CN([C@@H](C)CO)C(=O)CCCn2nncc2CO[C@@H]1CN(C)C(=O)Nc1ccc(-c2cccs2)cc1,inactive
